# Measurements as given in PubChem BioAssay (NCI).
# About 83,000 compounds went through this panel and 20% of them were active in at least one assay; those are over-represented in the sample as a whole.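 Compound tested at a single concentration for 48 hours in 96-well plates; a percent growth value below 10 was scored as active.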 Unmarked numbers belong to inactive results. Calls of active or inactive are those of the source.
# Assays:
# Test in all cases: NCI-60 one-dose screen, 48 h (100 = growth as untreated, 0 = no growth, -100 = all killed)
# SR leukemia = conditions: 10 µM unless noted
# RPMI-8226 leukemia = conditions: 10 µM unless noted
# OVCAR-8 ovarian = conditions: 10 µM unless noted
# OVCAR-5 ovarian = conditions: 10 µM unless noted
# OVCAR-4 ovarian = conditions: 10 µM
# SK-OV-3 ovarian = conditions: 10 µM unless noted
# IGROV1 ovarian = conditions: 10 µM unless noted
# OVCAR-3 ovarian = conditions: 10 µM unless noted
# HS 578T breast = conditions: 10 µM unless noted
# NCI/ADR-RES ovarian = conditions: 10 µM unless noted
SMILES,growth (SR leukemia),growth (RPMI-8226 leukemia),growth (OVCAR-8 ovarian),growth (OVCAR-5 ovarian),growth (OVCAR-4 ovarian),growth (SK-OV-3 ovarian),growth (IGROV1 ovarian),growth (OVCAR-3 ovarian),growth (HS 578T breast),growth (NCI/ADR-RES ovarian)
O=C(NCCCNC(=O)OCc1ccc2c(Br)cc(Br)c(O)c2n1)OCc1ccc2c(Br)cc(Br)c(O)c2n1,5.95% (active),-27.3% (active),-14.6% (active),-63% (active),-77.6% (active),20.2%,-87.7% (active),-69.3% (active),-19.1% (active),-29% (active)
COc1cc2c(=O)[nH]c3cc([N+](=O)[O-])ccc3c2cc1[N+](=O)[O-],32.2%,57.2%,45.9%,74.1%,54.1%,77.4%,41.5%,63.7%,66.6%,48.7%
CCN(CCO)CCC(=O)c1ccc([N+](=O)[O-])cc1,107%,104%,101%,116%,103%,107%,108%,104%,101%,102%
Cc1cc2c(C(C)C)c(O)c(O)c(C=NCc3ccoc3)c2c(O)c1-c1c(C)cc2c(C(C)C)c(O)c(O)c(C=NCc3ccco3)c2c1O,13.9%,33.5%,30.2%,68.9%,31.2%,54.4%,46.5%,25.9%,45%,44.4%
Cc1ccc2c(n1)C(=O)C(Cl)=C(Nc1ccc(N3CCN(C)CC3)cc1)C2=O,-5.05% (active),-32.6% (active),-62.6% (active),-7.55% (active),-100% (active),89.9%,-83.5% (active),-100% (active),58%,27.6%
COc1ccc(/C=C(/C2=NCCN2)n2ccc3ccccc32)cc1,79.5%,93.1%,97.1%,90%,94.8%,97.1%,82.8%,97.9%,84.4%,93%
CCN=Cc1c(O)c(O)c(C(C)C)c2cc(C)c(-c3c(C)cc4c(C(C)C)c(O)c(O)c(C=NCC)c4c3O)c(O)c12,27%,34.8%,39.2%,63.4%,31.7%,63.4%,46.8%,32.5%,57.8%,47.9%
O=C1COCCN1c1ccc(NCc2cn(Cc3ccccc3)c3ccccc23)cc1,58.3%,86.8%,93.7%,-23.8% (active),62.6%,34.3%,15.5%,80.9%,89.4%,101%
C=CCCCCCCCCC(=O)OC(C)C,89%,99.7%,104%,99.2%,112%,102%,109%,105%,93.9%,102%
CCCOc1ccc(-c2nc(-c3ccc(N)cc3)cs2)cc1,73.9%,96.6%,87%,108%,100%,105%,94.8%,145%,130%,97.9%
CC(C)C1=NOC(=O)C1=Cc1cn(-c2ccco2)nc1-c1ccccc1,-2.02% (active),6.57% (active),80.5%,114%,94.6%,102%,90.2%,90.6%,96.1%,98%
NNC(=O)c1ccc(C(=O)NN)cc1,126%,104%,84.9%,113%,127%,119%,116%,112%,97.9%,104%
COc1cc(OC)cc(C(=O)Nc2cc(-c3cccnc3)nc(NCCCN3CCOCC3)n2)c1,57.9%,79.1%,91.8%,100%,117%,93.9%,97.4%,105%,69%,95.4%
O=C(NCCCCCCCNC(=O)OCc1ccc2c(Cl)cc(Cl)c(O)c2n1)OCc1ccc2c(Cl)cc(Cl)c(O)c2n1,6.26% (active),-15.5% (active),-8.93% (active),-76.8% (active),-71.9% (active),35%,-86.2% (active),-87.2% (active),-9.29% (active),-29.5% (active)
CCOC(=O)/C(C#N)=C(\C)CCc1ccccc1,153%,61.1%,103%,108%,58.9%,125%,81.2%,118%,98.7%,98.8%
Cn1cc(-c2noc(-c3cn(C)c4ncccc34)n2)c2cc(Cl)ccc21,82.2%,96.6%,96%,79.7%,98.3%,89%,99.8%,109%,111%,89.8%
CN(C)CCCNc1nc(-c2cccc(C(Cl)(Cl)Cl)c2)nc(C(Cl)(Cl)Cl)n1,77.8%,99.5%,101%,106%,107%,111%,94.4%,117%,91.8%,–
CC(C)c1ccc(C(=O)Nc2nc3ccc(O)cc3s2)cc1,17.1%,28.9%,40.6%,40.6%,33.9%,89.2%,49.1%,54.1%,72.3%,25.7%
CCOC(=O)CC(c1ccccc1)C(C#N)c1ccccc1 (centres undefined),97.3%,91.3%,99.2%,110%,98.7%,95.1%,108%,98.9%,89.4%,109%
O=C(O)c1cn(C2CC2)c2cc(N3CCN(Cc4cc(Cl)ccc4O)CC3)c(F)cc2c1=O,0.849% (active),41.8%,58.2%,89.4%,72.3%,71%,44.8%,81.2%,74.1%,72.7%
Nc1nc(Cl)c2ncn(Cc3cc4c(cc3I)OCO4)c2n1,9.76% (active),34.8%,60.7%,72.8%,79.7%,58.7%,83.2%,41.9%,81.2%,58%
COc1ccc2[nH]c(C(=O)N3CCN(C(=O)OCc4ccc5c(Br)cc(Br)c(O)c5n4)CC3)cc2c1,4.37% (active),-38.9% (active),-73.2% (active),-89.3% (active),-85.2% (active),-70.7% (active),-90.7% (active),-93.9% (active),-22.5% (active),-17.4% (active)
COc1ccc(NC(=O)Nc2ccc(-c3cccnc3)cc2N2CCC(CO)CC2)cc1,95.2%,54.4%,79.1%,49.6%,73.8%,71.7%,110%,40.2%,62.6%,64.4%
COC(=O)c1c(C)[nH]c(/C=C2\N=C(c3ccc[nH]3)C=C2OC)c1C,4.93% (active),-16.1% (active),-7.15% (active),0.695% (active),-67.2% (active),48.4%,-8.84% (active),-40.6% (active),-27.4% (active),13.3%
O=C(CCCSc1nc(-c2ccccc2)cc(-c2ccccc2)n1)NO,1.05% (active),14.9%,5.38% (active),9.78% (active),11.9%,-18.6% (active),12.6%,-5.33% (active),45.2%,-12.1% (active)
N#Cc1ccc(-c2ccc(COc3ccc(CC4SC(=O)NC4=O)cc3)cc2)cc1 (centres undefined),45.1%,48.5%,58.3%,96.2%,40.8%,69.9%,68.4%,64.7%,72.5%,37.8%
CC(C)C1=NOC(=O)C1=Cc1cn(-c2ccccc2)nc1-c1cccc([N+](=O)[O-])c1,-20.9% (active),-26.8% (active),58%,106%,103%,117%,70.4%,89.3%,29.7%,97%
